An excerpt weighted towards active compounds, which were near 3.5% of everything screened.
TexasRed fluor: Total Fluorescence Counterscreen for Inhibitors of the Interaction of Thyroid Hormone Receptor and Steroid Receptor Coregulator 2; hit rate 0.29% among 280,000; TRb/SRC2 Texas Red total fluorescence interference; Potency, µM (titrated, usually from 106 µM), for the others: at the highest dose fluorescence change, negative = quenching; active means well fitted curve in either direction with a large enough effect; inconclusive means small, poorly fitted or top-dose-only effect
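Human TRβ ligand-binding domain (0.6 uM) and Texas Red SRC2 peptide (20 nM) in Tris buffer with 1 uM T3 and 5% DMSO were incubated with pinned compound for 5 hr at ambient temperature. Total fluorescence was computed as S + 2P (555/632 nm).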
Tau fibril FP: qHTS for Inhibitors of Tau Fibril Formation, Fluorescence Polarization; Microtubule-associated protein tau (Homo sapiens), P10636; K18 P301L tau heparin fibrillization, Alexa594 FP, 6 h; Potency, µM (titrated, usually from 57.7 µM), for inactives: at the highest dose activity, negative = inhibition, most hits filed as inhibitors; hit rate 0.39% among 280,000; AID 1468, 2008; further: nearly all actives have a fitted effect of over 55% in size
Target sequence (P10636 561-689 P618L limits assumed): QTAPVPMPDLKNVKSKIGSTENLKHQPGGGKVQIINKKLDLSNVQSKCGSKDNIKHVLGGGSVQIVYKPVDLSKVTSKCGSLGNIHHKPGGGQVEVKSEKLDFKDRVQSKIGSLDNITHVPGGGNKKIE
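FP of Alexa 594-tau after heparin (20 uM) induction. Substrate: human K18 P301L, 15 uM unlabeled, 0.24 uM labeled. Buffer 100 mM sodium acetate pH 7. 6 hr, 37 C.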
JMJD2E inh: qHTS Assay for Inhibitors of Human Jumonji Domain Containing 2E (JMJD2E); JMJD2E catalytic domain, FDH-coupled NADH fluorescence (FDH is formaldehyde dehydrogenase); Potency, µM (highest dose often 57.1 µM), without a hit: at the highest dose activity change, negative = inhibition, hits mostly inhibitors; hit rate 1.6% among 230,000; active means well fitted inhibition curve with a large enough effect, not every such curve was filed as active; inconclusive means small, poorly fitted or top-dose-only effect, or another doubt; inactive means no such curve, though single readings can be large or run the other way;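 further: 0% = wells with enzyme and -100% = buffer wells without enzyme; nearly all actives have a fitted effect of over 50% in size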
Tau fluor cs: Counterscreen qHTS for Inhibitors of Tau Fibril Formation, Fluorescence Polarization; tau K18 P301L Alexa594 fluorescence, heparin fibrillization; AID 1463, 2008; hit rate 0.93% among 280,000; Potency, µM (doses to about 57.7 µM), for the others: top-dose activity change, negative = decrease; further: nearly all actives have a fitted effect of over 55% in size
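Human tau K18 P301L (15 uM unlabeled, 0.24 uM Alexa 594-labeled) in 100 mM sodium acetate pH 7 with 20 uM heparin, 6 hr at 37 C. ThT 30 uM added, 1 hr ambient; Alexa 594 FP and total fluorescence read at 555/632 nm.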
TRb SRC2 PPI: qHTS for Inhibitors of the Interaction of Thyroid Hormone Receptor and Steroid Receptor Coregulator 2; Thyroid hormone receptor beta (Homo sapiens), P10828; TRbeta-SRC2 peptide binding, fluorescence polarization; receptor liganded with 1 µM T3; Potency, µM (titrated, usually from 106 µM), for inactives: at the top dose activity change, negative = inhibition, most hits filed as inhibitors; hit rate 0.065% among 280,000;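 further: plate controls were bound peptide for no effect and peptide without receptor for full effect; nearly all actives have a fitted effect of over 50% in size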
Target sequence (P10828 whole entry, looked up): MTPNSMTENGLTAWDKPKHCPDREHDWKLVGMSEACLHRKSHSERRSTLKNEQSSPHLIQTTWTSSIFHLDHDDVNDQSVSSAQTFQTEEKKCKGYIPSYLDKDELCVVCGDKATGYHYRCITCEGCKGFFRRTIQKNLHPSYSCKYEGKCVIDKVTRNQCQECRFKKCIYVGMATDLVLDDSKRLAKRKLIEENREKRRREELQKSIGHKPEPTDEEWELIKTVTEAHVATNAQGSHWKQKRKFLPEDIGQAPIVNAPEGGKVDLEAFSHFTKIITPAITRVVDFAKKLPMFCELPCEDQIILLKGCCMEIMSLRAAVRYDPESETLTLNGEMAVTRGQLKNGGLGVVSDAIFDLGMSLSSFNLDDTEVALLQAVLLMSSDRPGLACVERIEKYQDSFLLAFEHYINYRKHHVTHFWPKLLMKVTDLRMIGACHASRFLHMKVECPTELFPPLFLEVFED
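Human TRb ligand-binding domain (0.6 uM) is mixed with 20 nM Texas Red SRC2 peptide and 1 uM T3; after compound addition and 5 hr at ambient temperature, polarization is measured and normalized to unbound and bound controls.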
Tau ThT inhib: qHTS for Inhibitors of Tau Fibril Formation, Thioflavin T Binding | recombinant tau K18 P301L, heparin-induced fibrillization, ThT fluorescence | Potency, µM (highest dose often 57.4 µM), without a hit: top-dose activity, negative = inhibition, actives largely listed as inhibitors | hit rate 2.1% among 270,000; further: nearly all actives have a fitted effect of over 55% in size
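Fibril formation assay: tau K18 P301L at 15 uM with trace Alexa 594 label, heparin inducer 20 uM, pH 7 sodium acetate buffer, 37 C for 6 hr; endpoint ThT signal.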
The depositor's hits bear a star; u = inconclusive; x = not tested or not shown; [ ] = another dose, or the depositor's remark. Unless noted, the call rests on the fitted dose curve; in most records, active means well fitted curve in the direction sought with a large enough effect; inconclusive means small, poorly fitted or top-dose-only effect, or another doubt; inactive means no such curve, though single readings can be large; an effect the other way counts as inactive or inconclusive. Unless noted, on the % scale 0 is the no-effect control and ±100 the full control effect; potency means the concentration at half of the fitted maximal effect.

SMILES | TexasRed fluor | Tau fibril FP | JMJD2E inh | Tau fluor cs | TRb SRC2 PPI | Tau ThT inhib
C[C@H](NC(=O)/C(C#N)=C/c1ccc(O)c(O)c1)c1ccccc1 | -6% | -13% | 7.1µM* | u | -8% | u
C=CCn1c(N/N=C/c2ccc(O)cc2)nc2ccccc2c1=O | -2% | u | -7% | 16µM*[quencher] | 5% | -17%
CCOC(=O)c1ccc(NC(=S)N2CCSC2c2ccc(Cl)cc2)cc1 (configuration not stated) | -1% | u | -2% | u | 16% | -10%
CN(C)CCCNc1cc(C(C)(C)C)nc2c(-c3ccc(Cl)cc3)cnn12 | -2% | 10% | u | 16µM*[quencher] | -7% | u
CCCS(=O)(=O)N1CC(=O)N(c2ccc(Cl)cc2)C(C)(C(=O)NC2CCCC2)C1 (configuration not stated) | 3% | 0% | x | 8% | -3% | 7%
C=CCNC1=C(Cl)C(=O)c2ccccc2C1=O | -5% | 2% | 1% | 7% | -8% | 1%
CCCNC(=O)Cn1c(=O)n(C)c2ccccc21 | 45µM*[fluorescent] | -2% | 0% | -12% | 32µM* | -14%
CC(NC(=O)c1cccs1)c1ccc2c(c1)OCO2 (configuration not stated) | -2% | 1% | 12% | 4% | 2% | -4%
Cc1ccc(/C([O-])=C(/C(=S)NCc2ccccc2)[n+]2cccc(CO)c2)cc1[N+](=O)[O-] | 1% | -4% | -12% | -17% | 1% | u
CCOC(=O)N1CCN(S(=O)(=O)/C=C/c2ccccc2)CC1 | -7% | -2% | -14% | -7% | -1% | -4%
Cc1cc(C(=O)Nc2nc3c(C)cccc3s2)c(C)o1 | 0% | -16% | u | -15% | -5% | -24%
Cc1cc(N2CCCCC2)nc2ccc(NC(=O)/C=C/c3ccccc3Cl)cc12 | -2% | 10% | x | 10µM*[quencher] | 3% | 4.5µM*
CC1CCN(CC(=O)Nc2ccc(Br)cc2[N+](=O)[O-])CC1 | -2% | 2% | 10% | -18% | 0% | -9%
COc1cc(/C=N/Nc2nc3ccccc3[nH]c2=O)ccc1O | -9% | -1% | -7% | -29% | 4% | u
Cc1ccc(C(=O)NC(=S)Nc2c(C)ccc3nsnc23)cc1 | -3% | -6% | -20% | -9% | 6% | -17%
CCOC(=O)c1ccc(NC(=O)CC2Sc3ncnn3C2=O)cc1 (configuration not stated) | -2% | 5% | 1.8µM* | -4% | -28% | u
CCc1nnc(N/N=C/c2ccc(N3CCC(C)CC3)c([N+](=O)[O-])c2)n1N | 6% | -5% | u | u | 4% | 13µM*
O=C1NC(c2cccc([N+](=O)[O-])c2)=CCN1c1ccccc1O | -1% | 4% | -16% | -15% | 4% | u
Cc1ccc(N2C(=O)C(Cl)=C(NCCO)C2=O)c(C)c1 | 1% | u | u | u | -14% | u
C=CCc1cccc(/C=N/NC(=O)C(C)Nc2cccc(C)c2)c1O (configuration not stated) | 1% | 3% | 20µM* | u | 5% | -9%
O=c1c(C/C=C/c2ccccc2)c(O)ccn1Cc1cccc(Cl)c1 | -5% | u | -4% | -26% | 6% | 2%
Cc1ccc(CNC(=O)Cn2c(=O)n(-c3ccc(C)c(F)c3)c(=O)c3sc4ccccc4c32)cc1 | -1% | -15% | x | 6% | 10% | 9%
Cc1[nH]c2ccccc2c1SCCNC(=O)c1ccc(S(=O)(=O)N2CCCC2)cc1 | -2% | 6% | 1% | 16µM*[quencher] | 1% | -15%
Cc1cc(C)n(CC(=O)N/N=C/c2cc(Br)cc([N+](=O)[O-])c2O)n1 | -2% | 3% | 1% | 4% | -2% | u
CC(=O)c1c(C)[nH]c(C(=O)Nc2ccc(C)c(S(=O)(=O)N(C)C)c2)c1C | 1% | -12% | 4% | -3% | -4% | 1%
SMILES | TexasRed fluor | Tau fibril FP | JMJD2E inh | Tau fluor cs | TRb SRC2 PPI | Tau ThT inhib
CC1=C(SCCC#N)S/C(=C2\SC(C)=C(SCCC#N)S2)S1 | 1% | u | -1% | u | -2% | 7.9µM*
O=C(C=C=Nc1ccccc1)C(=O)N=C=Cc1ccccc1 | -1% | u | 5% | u | -1% | 10µM*
c1ccc(C[n+]2csc3ccccc32)cc1 | -1% | -14% | u | -21% | 5% | u
N#C/C(=C\c1ccc(-c2ccccc2[N+](=O)[O-])o1)C(=O)Nc1nc(-c2cccs2)cs1 | 0% | 0% | -2% | u | 2% | 2.8µM*
Cc1ccc(C)n1-c1ccc(N(C)C)cc1 | 6% | u | 16µM* | u | -6% | 13µM*
COc1ccc(OCC(=O)NCC(c2ccc(OC)cc2)N2CCOCC2)cc1 (configuration not stated) | 89µM*[quencher] | 5% | x | -2% | -25% | -4%
CCCCOC(=O)c1ccc(-n2nnc3c(sc4nc(C)cc(C)c43)c2=O)cc1 | -1% | 3% | x | 5% | -4% | 0%
O=C(CSc1nnnn1-c1ccccc1)c1ccc(O)cc1O | -1% | u | -5% | u | -2% | -15%
COc1ccc(-c2nc(SCC(=O)Nc3ccc4c(c3)OCCO4)c(-c3ccccc3)[nH]2)cc1 | -6% | u | x | 8.9µM*[quencher] | 0% | u
COc1ccc(NC(=O)c2cn3c4c(ccc(Cl)c4c2=O)OC(C)C3)cc1OC (configuration not stated) | 25µM*[quencher] | 1% | x | -6% | -18% | -17%
CCSc1nnc(NC(=O)C(C(F)(F)F)C(F)(F)F)s1 | -5% | u | -3% | -21% | -8% | 22µM*
O=C(Nc1nc2c(F)cc(F)cc2s1)c1ccc(S(=O)(=O)N2CCc3ccccc32)cc1 | -3% | 14µM* | x | -21% | 6% | -2%
COc1ccc(/C=C/C(=O)c2ccc3ccccc3c2O)cc1CN1CCOCC1 | 1% | -15% | u | -23% | 14% | 16µM*
C=C(C(C)=O)C(O)c1ccccc1 (configuration not stated) | -3% | 8% | 2% | 3% | 18% | -12%
Cc1cc(C(=O)COC(=O)c2nc3nccc(C)n3n2)c(C)n1CC1CCCO1 (configuration not stated) | 1% | 1% | -2% | -7% | 0% | -5%
Cc1cccc(N=N/C(=C\O)C(=O)c2ccc(Br)cc2)c1 | -2% | 0% | -1% | -22% | -5% | 22µM*
